In PubChem BioAssay AID1706 (The Scripps Research Institute Molecular Screening Center, 2009):
Hit rate of the full screen: of about 290,000 compounds, about 400 (0.14%) were called active. The sample holds actives, similar compounds and a random draw of the others, so the mix is not that of the screen. Rule as the data show it: active = inhibition above about 12%; inactive = the rest.

target: Replicase polyprotein 1ab (Severe acute respiratory syndrome coronavirus) (UniProt P0C6X7); experiment: blockers of SARS 3CLpro peptide cleavage – biochemical, quenched FRET, primary screen (AID 1706); conditions: recombinant SARS-CoV 3CLpro, at 6 µM, hits give high values

Compound | inhibition
O=Cc1cn(Cc2ccccc2)nc1-c1cccnc1 | 39.5% (active)
Cc1ccc(CNC(=O)CCNC(=O)Cn2ccc3ccccc3c2=O)cc1 | 3.36% (inactive)
CC(=O)Nc1ccc(S(=O)(=O)N(C)CC(=O)NCCC2=CCCCC2)cc1 | -0.77% (inactive)
O=C(Nc1ccc(S(=O)(=O)NCC2CCCO2)cc1)c1ccc(F)cc1 (stereo not given) | -0.56% (inactive)
COc1ccc(NC(C(=O)Nc2cccc(C(C)=O)c2)c2ccccc2)cc1 (stereo not given) | 1.08% (inactive)
CC(Sc1nnc(CNC(=O)c2ccccc2F)n1C)C(=O)Nc1nccs1 (stereo not given) | -0.59% (inactive)
CN(C(=O)CCNC(=O)Cn1ccc2ccccc2c1=O)c1ccc(Br)cc1 | 1.62% (inactive)
COc1ccc(C(=O)NCCCN2CCOCC2)cc1Br | 0.44% (inactive)
CC(C)C[C@@H](CO)N1CCN(Cc2ccc(O)cc2)CCC1=O | -3.5% (inactive)
CSc1ncccc1C(=O)NCc1ccccc1Cl | 0.88% (inactive)
CN(CC(=O)N1CCN(c2ccccc2)CC1)S(=O)(=O)c1cccs1 | 2.74% (inactive)
COC(=O)c1cc(NC(=O)Cc2ccccc2[N+](=O)[O-])ccc1Cl | 13.9% (active)
CCOc1ccc(-c2n[nH]c(C)c2-c2ccccn2)c(O)c1 | 3.95% (inactive)
Cc1ccc(S(=O)(=O)N2CC(C)N(S(C)(=O)=O)C2)cc1 (stereo not given) | -3.38% (inactive)
CCn1c(/C=C/Nc2ccccc2)[n+](CC)c2ccc(C(=O)OCC(F)(F)F)cc21 | -5.62% (inactive)
O=C(NCCCN1CCCCC1)C1CC(=O)N(CCc2ccccc2)C1 (stereo not given) | -1.63% (inactive)
CCc1ccc(N(C(=O)c2csnn2)C(C(=O)NC2CCCCC2)c2ccncc2)cc1 (stereo not given) | 0.17% (inactive)
CC(=O)c1cnc(Nc2nc(C)c3cc(C)ccc3n2)nc1C | 2.54% (inactive)
Fc1ccccc1/C=N/Nc1cc(N2CCCCC2)ncn1 | 0.22% (inactive)
COc1ccc(CN(C)C(=O)CC(c2ccccc2)c2ccccc2)cc1 | 4.64% (inactive)
CC(C)(C)c1ccccc1NC(=O)CN1C(=O)NC2(CCCC2)C1=O | 0.18% (inactive)
CCSCc1nc(N)nc(NCCc2ccccc2)n1 | 1.32% (inactive)
CCOC(=O)c1cc(C(=O)Nc2ccc(S(=O)(=O)Nc3ccc(OC)cc3)cc2)nn1C | -1.42% (inactive)
CC(C)(C)C1CCC(C(=O)NCC(c2cccs2)N2CCOCC2)CC1 (stereo not given) | 4.8% (inactive)
Cc1ccc(C(CNC(=O)Nc2ccccc2)N2CCN(C)CC2)cc1 (stereo not given) | -5.22% (inactive)
COc1ccc(Cc2nc3ccc(C(=O)N4CCC(N(C)C)C4)cc3o2)cc1 (stereo not given) | -1.77% (inactive)
CC(C)c1ccc(C2C(C(=O)c3ccco3)=C(O)C(=O)N2CC2CCCO2)cc1 (stereo not given) | -0.41% (inactive)
C=C(C)COc1ccc(-c2n[nH]c(C)c2-c2ccccc2)c(O)c1 | 14.1% (active)

Compound | inhibition
O=S(=O)(Nc1ccccc1)c1ccc(NS(=O)(=O)c2cccs2)cc1 | 2.66% (inactive)
O=C(O)/C=C/c1cn(Cc2ccccc2)nc1-c1cccs1 | 3.03% (inactive)
Clc1ccc(Cc2nn3c(-c4ccncc4)nnc3s2)cc1 | 2.77% (inactive)
Cc1ccc(CS(=O)Cc2ccc(C(=O)N3CCOCC3)o2)cc1 (stereo not given) | -1.35% (inactive)
O=C1CCC(=O)N(c2ccccc2)N1 | 2.8% (inactive)
COc1ccc(N2CC(C(=O)NCCS(=O)(=O)N3CCN(c4ccccc4)CC3)CC2=O)cc1 (stereo not given) | 0.28% (inactive)
COc1cc(C(=O)NCCOC(=O)c2cccc(N(C)C)c2)cc(OC)c1OC | 0.81% (inactive)
Cc1cc(C)nc(NS(=O)(=O)c2ccc(N/C=C\C(=O)c3cccs3)cc2)n1 | 6.43% (inactive)
CCOc1ccc(OCc2cccc(C(=O)N(CC)CC)c2)cc1 | -3.35% (inactive)
Cc1nn(C)c(C)c1C(C)NC(=O)c1ccc(OC2CCN(Cc3ccccn3)CC2)cc1 (stereo not given) | 3.56% (inactive)
Cc1cccc(NS(=O)(=O)c2ccc(-c3cnc(C4CC4)o3)cc2)c1 | 11.2% (inactive)
CC(Oc1ccccc1)C(=O)Nc1c2c(nn1-c1ccccc1)CS(=O)C2 (stereo not given) | -1.62% (inactive)
O=C(NCc1ccc(F)cc1)C1CCN(C(=O)Nc2ccc(F)cc2)CC1 | 5.05% (inactive)
COc1ccc2[nH]cc(/C=C(/C#N)S(=O)(=O)c3ccccc3)c2c1 | 4.75% (inactive)
Cc1noc(NS(=O)(=O)c2ccc(NC(=O)c3oc4ccc(F)cc4c3C)cc2)c1C | 9.19% (inactive)
COC(=O)C1=CN(c2ccc(F)c(F)c2)C=C(C(=O)OC)C1c1ccc([N+](=O)[O-])cc1 | 1.13% (inactive)
CCOC(=O)C1CCCN(CCSc2ccc(C)cc2)C1 (stereo not given) | -2.08% (inactive)
COc1cccc(CC2(CO)CCCN(Cc3ccc(OC(F)F)cc3)C2)c1 (stereo not given) | -5.59% (inactive)
Cc1cccc(C(=O)Nc2nnc(Cc3c[nH]c4ccccc34)s2)c1 | 13.4% (active)
CS(=O)(=O)N(Cc1ccccc1Cl)c1ccc(C(=O)NCc2cccnc2)cc1 | 1.33% (inactive)
CC(=O)c1cc(-c2ccccc2)[nH]c1N1CCCC1 | 57.1% (active)
C=C(C)COc1ccc(-c2n[nH]c(C)c2-c2ccccc2OC)c(O)c1 | 11.1% (inactive)
Cc1ccc(-c2nn(-c3ccccc3)cc2C(=O)Nc2cccc(S(=O)(=O)N3CCOCC3)c2)cc1 | 1.75% (inactive)
COc1cccc(-c2noc(C3CCCN(C(=O)c4ccc(F)cc4)C3)n2)c1 (stereo not given) | 2.89% (inactive)
Cc1ccc(C(=O)NCCN2CCOCC2)cc1C | 13.4% (active)
CC(C)CCN1CCN(Cc2cn[nH]c2C2CCCCC2)CC1CCO (stereo not given) | 1.66% (inactive)
O=C(Cc1ccccc1F)NC1CCSc2ccccc21 (stereo not given) | -4.7% (inactive)
